# Experimental data as given in the supplement of paper PMC12297408.
# Unmarked numbers belong to inactive results.
# Tested on: Plasmodium falciparum NF54/iGP1_RE9H ulg8 stage V gametocytes
# Test: gametocyte viability (luciferase signal relative to DMSO control) (% of DMSO control); higher = less gametocytocidal activity, active = 50 or less
# Settings: concentration: 1 µM; exposure time: 72 h
# Outline: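 Compounds from 10 mM DMSO stocks were spotted at nanolitre scale into 96-well plates, and day-12 stage V NF54/iGP1_RE9Hulg8 gametocytes (~2.5% gametocytemia, 3% hematocrit; medium with 0.5% Albumax II) were added to reach 10 µM or 1 µM, one well per concentration. The plates were kept at 37 °C for 72 h. Luminescence was then read on an IVIS Lumina II after mixing 90 µl of culture with 10 µl D-luciferin (30 mg/ml). Viability values are relative to the plate's mean DMSO vehicle signal.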
row,SMILES,gametocyte viability
1,CC1=C(O)C(=O)[C@@H]2O[C@@H]2C1=O [Terreic acid],98.4
2,N#C/C(=C\c1ccc(O)c(O)c1)C(N)=S,101
3,CN[C@@H]1C[C@H]2O[C@@](C)([C@@H]1OC)n1c3ccccc3c3c4c(c5c6ccccc6n2c5c31)C(=O)NC4 [Staurosporine],110
4,N#CC(C#N)=Cc1ccc(O)c(O)c1,99
5,CC(=O)c1c(O)c(C)c(O)c(Cc2c(O)c3c(c(C(=O)/C=C/c4ccccc4)c2O)OC(C)(C)C=C3)c1O [Rottlerin],100
6,O=c1[nH]c2ccc(Cl)cc2c(N[C@@H]2CN3CCC2CC3)c1-c1nc2ccccc2[nH]1,112
7,N#CC(C#N)=Cc1cc(O)c(O)c([N+](=O)[O-])c1,103
8,N#CC(C#N)=Cc1cc(O)c(O)c(O)c1,104
9,C/C(O)=C(\C#N)C(=O)Nc1cc(Br)ccc1Br,110
10,Cc1ccccc1-n1c(Cn2cnc3c(N)ncnc32)nc2cccc(C)c2c1=O,101
11,"OC[C@H]1O[C@@H](n2cnc3cc(Cl)c(Cl)cc32)[C@H](O)[C@@H]1O [5,6-dichloro-1-β-D-ribofuranosylbenzimidazole]",112
12,N#CC(C#N)=Cc1ccc([N+](=O)[O-])c(O)c1,107
13,COC[C@H]1OC(=O)c2coc3c2[C@@]1(C)C1=C(C3=O)[C@@H]2CCC(=O)[C@@]2(C)C[C@H]1OC(C)=O [Wortmannin],91.8
14,CC(C)(C)c1cc(C=C(C#N)C#N)cc(C(C)(C)C)c1O,101
15,CCN1CCN(C(=O)Cc2ccc(Nc3ncc(F)c(Nc4ccc(C(=O)Nc5ccccc5Cl)cc4)n3)cc2)CC1 [Aurora A Inhibitor I],110
16,Cn1cc(C2=C(c3cn(C4CCN(Cc5ccccn5)CC4)c4ccccc34)C(=O)NC2=O)c2ccccc21,100
17,Cc1ccccc1-n1c(Cn2ncc3c(N)ncnc32)nc2cccc(C)c2c1=O,94.7

# Same assay, conditions: concentration: 10 µM; exposure time: 72 h
row,SMILES,gametocyte viability
1,CC1=C(O)C(=O)[C@@H]2O[C@@H]2C1=O [Terreic acid],64.8
2,N#C/C(=C\c1ccc(O)c(O)c1)C(N)=S,101
3,CN[C@@H]1C[C@H]2O[C@@](C)([C@@H]1OC)n1c3ccccc3c3c4c(c5c6ccccc6n2c5c31)C(=O)NC4 [Staurosporine],27.1 (active)
4,N#CC(C#N)=Cc1ccc(O)c(O)c1,104
5,CC(=O)c1c(O)c(C)c(O)c(Cc2c(O)c3c(c(C(=O)/C=C/c4ccccc4)c2O)OC(C)(C)C=C3)c1O [Rottlerin],96.9
6,O=c1[nH]c2ccc(Cl)cc2c(N[C@@H]2CN3CCC2CC3)c1-c1nc2ccccc2[nH]1,120
7,N#CC(C#N)=Cc1cc(O)c(O)c([N+](=O)[O-])c1,101
8,N#CC(C#N)=Cc1cc(O)c(O)c(O)c1,97.9
9,C/C(O)=C(\C#N)C(=O)Nc1cc(Br)ccc1Br,101
10,Cc1ccccc1-n1c(Cn2cnc3c(N)ncnc32)nc2cccc(C)c2c1=O,96.9
11,"OC[C@H]1O[C@@H](n2cnc3cc(Cl)c(Cl)cc32)[C@H](O)[C@@H]1O [5,6-dichloro-1-β-D-ribofuranosylbenzimidazole]",119
12,N#CC(C#N)=Cc1ccc([N+](=O)[O-])c(O)c1,102
13,COC[C@H]1OC(=O)c2coc3c2[C@@]1(C)C1=C(C3=O)[C@@H]2CCC(=O)[C@@]2(C)C[C@H]1OC(C)=O [Wortmannin],89.3
14,CC(C)(C)c1cc(C=C(C#N)C#N)cc(C(C)(C)C)c1O,110
15,CCN1CCN(C(=O)Cc2ccc(Nc3ncc(F)c(Nc4ccc(C(=O)Nc5ccccc5Cl)cc4)n3)cc2)CC1 [Aurora A Inhibitor I],82.7
16,Cn1cc(C2=C(c3cn(C4CCN(Cc5ccccn5)CC4)c4ccccc34)C(=O)NC2=O)c2ccccc21,109
17,Cc1ccccc1-n1c(Cn2ncc3c(N)ncnc32)nc2cccc(C)c2c1=O,104
